Results published in PubChem BioAssay (NCATS).
Results filed as inconclusive are left out. Activity calls are given as the source filed them. Calls come from the whole dose curve; as a rule, active = well fitted curve in the direction sought with a large enough effect; inconclusive = small, poorly fitted or top-dose-only effect, or another doubt; inactive = no such curve, though single readings can be large; an effect the other way counts as inactive or inconclusive.

Experiments:
[1] = Quantitative High-Throughput drug screen in 47 multiple myeloma cell lines against the NCATS MIPE library collection: KMM1_JCRB cell viability assay (AID 1918960); note: nearly all actives have a fitted effect of over 30% in size; note: potency is the fitted concentration of half-maximal effect
Summary of the method: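 Luminescence from CellTiter-Glo, taken after 5 min at room temperature, reports cellular ATP as viability. Cells (500 per well) had been treated 48 h at 37 °C with MIPE 4.0 compounds, scaled between DMSO and medium-only controls.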

[2] = Quantitative High-Throughput drug screen in 47 multiple myeloma cell lines against the NCATS MIPE library collection: KHM11_PLB cell viability assay (AID 1918962); note: nearly all actives have a fitted effect of over 35% in size; note: potency is the fitted concentration of half-maximal effect
Summary of the method: (§1)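 Inhibition of cell viability is measured here. Each line was plated at 500 cells per well, treated with MIPE 4.0 drugs, kept 48 hours at 37C, then assayed for ATP content by CellTiter-Glo luminescence.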

[3] = Quantitative High-Throughput drug screen in 47 multiple myeloma cell lines against the NCATS MIPE library collection: JIM3_ECACC cell viability assay (AID 1918963; note: nearly all actives have a fitted effect of over 35% in size; note: potency is the fitted concentration of half-maximal effect)
Summary of the method: as §1

[4] = Quantitative High-Throughput drug screen in 47 multiple myeloma cell lines against the NCATS MIPE library collection: JIM1_ECACC cell viability assay (AID 1918964; note: potency is the fitted concentration of half-maximal effect)
Summary of the method: (§2)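 Steps: seed 500 cells per well; pin-transfer MIPE 4.0 library; incubate 48 h at 37C, 5% CO2, humidified; add CellTiter-Glo, 5 min room temperature; read luminescence.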

[5] = Quantitative High-Throughput drug screen in 47 multiple myeloma cell lines against the NCATS MIPE library collection: INA6_PLB cell viability assay (AID 1918965; note: nearly all actives have a fitted effect of over 55% in size; note: potency is the fitted concentration of half-maximal effect)
Summary of the method: (§3)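 qHTS of the MIPE 4.0 collection: 500 myeloma cells/well, 48 h drug exposure at 37C in 5% CO2, then CellTiter-Glo for 5 min at room temperature before luminescence reading.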

[6] = Quantitative High-Throughput drug screen in 47 multiple myeloma cell lines against the NCATS MIPE library collection: H1112_PLB cell viability assay (AID 1918967; note: nearly all actives have a fitted effect of over 30% in size; note: potency is the fitted concentration of half-maximal effect)
Summary of the method: as §2

[7] = Quantitative High-Throughput drug screen in 47 multiple myeloma cell lines against the NCATS MIPE library collection: Karpas25_ECACC cell viability assay (AID 1918968; note: nearly all actives have a fitted effect of over 35% in size; note: potency is the fitted concentration of half-maximal effect)
Summary of the method: as §2

[8] = Quantitative High-Throughput drug screen in 47 multiple myeloma cell lines against the NCATS MIPE library collection: KMS27_JCRB cell viability assay (AID 1918970); details: KMS27 myeloma cells, CellTiter-Glo ATP viability, 48 h; viability (% of DMSO): at 45.8 µM (top of the series); note: nearly all actives have a fitted effect of over 30% in size; note: potency is the fitted concentration of half-maximal effect
Summary of the method: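 Myeloma cells (500 per well) were exposed to MIPE 4.0 compounds for 48 h at 37 °C, 5% CO2; viability was read as ATP luminescence with CellTiter-Glo, normalized to DMSO-only (100%) and media-only (0%) wells.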

[9] = Quantitative High-Throughput drug screen in 47 multiple myeloma cell lines against the NCATS MIPE library collection: KMS12PE_JCRB cell viability assay (AID 1918972); note: nearly all actives have a fitted effect of over 30% in size; note: potency is the fitted concentration of half-maximal effect
Summary of the method: as §3

[10] = Quantitative High-Throughput drug screen in 47 multiple myeloma cell lines against the NCATS MIPE library collection: KMS20_JCRB cell viability assay (AID 1918973); note: potency is the fitted concentration of half-maximal effect; nearly all actives have a fitted effect of over 45% in size
Summary of the method: as §2

[11] = Quantitative High-Throughput drug screen in 47 multiple myeloma cell lines against the NCATS MIPE library collection: NCIH929_DSMZ cell viability assay (AID 1918978); note: nearly all actives have a fitted effect of over 35% in size; note: potency is the fitted concentration of half-maximal effect
Summary of the method: (§4)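 Viability after 48 h drug exposure was measured as ATP-dependent luminescence. Cells, 500 per well, sat at 37 °C under 5% CO2; DMSO wells set 100%, media-only wells 0%.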

[12] = Quantitative High-Throughput drug screen in 47 multiple myeloma cell lines against the NCATS MIPE library collection: OCIMY1_PLB cell viability assay (AID 1918979); note: nearly all actives have a fitted effect of over 35% in size; note: potency is the fitted concentration of half-maximal effect
Summary of the method: as §4

[13] = Quantitative High-Throughput drug screen in 47 multiple myeloma cell lines against the NCATS MIPE library collection: MM1S_ATCC cell viability assay (AID 1918980); note: nearly all actives have a fitted effect of over 45% in size; note: potency is the fitted concentration of half-maximal effect
Summary of the method: as §4

[14] = Quantitative High-Throughput drug screen in 47 multiple myeloma cell lines against the NCATS MIPE library collection: KMS12BM_JCRB cell viability assay (AID 1918971); note: nearly all actives have a fitted effect of over 35% in size; note: potency is the fitted concentration of half-maximal effect
Summary of the method: (§5)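 We plated 500 myeloma cells per well, pinned in MIPE 4.0 compounds, and incubated for 48 hours at 37C. ATP was then quantified with CellTiter-Glo, with DMSO and media-only wells defining 100% and 0%.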

[15] = Quantitative High-Throughput drug screen in 47 multiple myeloma cell lines against the NCATS MIPE library collection: MMM1_PLB cell viability assay (AID 1918976); note: nearly all actives have a fitted effect of over 35% in size; note: potency is the fitted concentration of half-maximal effect
Summary of the method: as §4

[16] = Quantitative High-Throughput drug screen in 47 multiple myeloma cell lines against the NCATS MIPE library collection: JJN3_DSMZ cell viability assay (AID 1918966; note: nearly all actives have a fitted effect of over 50% in size; note: potency is the fitted concentration of half-maximal effect)
Summary of the method: as §2

[17] = Quantitative High-Throughput drug screen in 47 multiple myeloma cell lines against the NCATS MIPE library collection: MOLP8_DSMZ cell viability assay (AID 1918977); note: nearly all actives have a fitted effect of over 45% in size; note: potency is the fitted concentration of half-maximal effect
Summary of the method: as §4

[18] = Quantitative High-Throughput drug screen in 47 multiple myeloma cell lines against the NCATS MIPE library collection: KMS21BM_JCRB cell viability assay (AID 1918974); details: ATP luminescence, 48 h; viability: at 45.8 µM (top of the series)
Summary of the method: as §2

[19] = Quantitative High-Throughput drug screen in 47 multiple myeloma cell lines against the NCATS MIPE library collection: KMS26_JCRB cell viability assay (AID 1918975); note: nearly all actives have a fitted effect of over 45% in size; note: potency is the fitted concentration of half-maximal effect
Summary of the method: as §5

Measured: Potency

COc1ccc(C=CC(=O)Nc2ccccc2C(=O)O)cc1OC
active: [5] 0.0019 µM | [10] 11.8 µM | [13] 11.8 µM
not listed: [14] | [15] | [16] | [17] | [18] | [19]
inactive: all other assays above

C[C@@H]1CC=CC=CC=CC=C[C@@H](O[C@@H]2O[C@H](C)[C@@H](O)[C@H](N)[C@H]2O)C[C@@H]2O[C@](O)(C[C@@H](O)C[C@@H]3O[C@@H]3C=CC(=O)O1)C[C@H](O)[C@@H]2C(=O)O
inactive: [1] | [4] | [9]
active: [2] 13.2 µM | [3] 5.9 µM | [5] 18.7 µM | [6] 16.6 µM | [7] 20.9 µM | [14] 10.5 µM | [15] 23.5 µM | [11] 16.6 µM | [13] 20.9 µM

O=C(Nc1cccc(Cl)c1)Nc1ncc(CCNc2ncnc3ccsc23)s1
active: [1] 5.9 µM | [2] 4.18 µM | [3] 13.2 µM | [5] 7.43 µM | [16] 5.26 µM | [6] 0.0833 µM | [14] 6.62 µM | [15] 16.6 µM | [17] 3.72 µM | [11] 7.43 µM | [12] 5.9 µM | [13] 16.6 µM

CCN1C[C@H](C)n2c(c(O)c3c(=O)n(Cc4ccc(F)c(Cl)c4)nc(C(=O)NC)c32)C1=O
active: [15] 2.64 µM
not listed: [8] | [10] | [14] | [16] | [17] | [19]
inactive: all other assays above

C=CCc1cccc(C=NNC(=O)CN2CCN(Cc3ccccc3)CC2)c1O
active: [1] 5.26 µM | [2] 20.9 µM | [3] 23.5 µM | [4] 5.26 µM | [5] 14.8 µM | [7] 18.7 µM | [8] 5.26 µM | [9] 4.18 µM | [10] 20.9 µM | [15] 16.6 µM | [17] 6.62 µM | [11] 26.4 µM | [12] 8.33 µM | [13] 9.35 µM

CC1(C)C(N(O)C(=O)Nc2ccc(Cl)cc2)N(c2ccc(Cl)cc2)C(=O)N1CC(=O)NN=CC=Cc1ccc([N+](=O)[O-])o1 (centres undefined)
inactive: [1] | [8] | [9]
active: [2] 11.8 µM | [3] 14.8 µM | [5] 7.43 µM | [16] 4.18 µM | [6] 9.35 µM | [7] 8.33 µM | [14] 8.33 µM | [19] 8.33 µM | [15] 14.8 µM | [17] 3.72 µM | [11] 7.43 µM | [12] 8.33 µM | [13] 9.35 µM

NC[C@H]1O[C@H](O[C@@H]2[C@@H](O)[C@@H](O[C@H]3O[C@H](CO)[C@@H](O)[C@H](N)[C@@H]3O)[C@H](N)C[C@@H]2N)[C@H](O)[C@@H](O)[C@H]1O
not listed: [4] | [5] | [10] | [13] | [15] | [16] | [18] | [19]
inactive: all other assays above

COc1ccc(CCC(=O)Nc2nc3ccc(Cl)cc3s2)cc1OC
active: [3] 14.8 µM | [15] 3.72 µM | [11] 18.7 µM | [13] 13.2 µM
inactive: [1] | [2] | [16] | [8] | [9] | [19] | [17]

CC(=O)NCCC(=O)N[C@@H](CCC(N)=O)C(=O)N[C@@H](CO)C(=O)N[C@@H](CCC(N)=O)C(=O)N[C@@H](CCC(N)=O)C(=O)N[C@H](C(=O)N[C@@H](Cc1ccccc1)C(=O)N[C@]1(C)CCCCCCC=CCCC[C@@](C)(C(=O)N[C@@H](CCC(N)=O)C(=O)N[C@@H](CC(N)=O)C(N)=O)NC(=O)[C@H](CC(C)C)NC(=O)[C@H](CC(C)C)NC(=O)[C@@H](CCCNC(=N)N)NC(=O)[C@H](Cc2c[nH]c3ccccc23)NC(=O)[C@H](CC(C)C)NC(=O)[C@H](CC(N)=O)NC1=O)[C@H](C)O
active: [2] 18.7 µM | [3] 20.9 µM | [4] 7.43 µM | [5] 20.9 µM | [16] 14.8 µM | [7] 26.4 µM | [14] 9.35 µM | [10] 18.7 µM | [19] 14.8 µM | [15] 5.26 µM | [11] 23.5 µM | [12] 20.9 µM | [13] 20.9 µM
inactive: [1] | [9]

CC=C1C2C=C(C)CC1(N)c1ccc(=O)[nH]c1C2 (centres undefined)
not listed: [4] | [5] | [10] | [14] | [15] | [18]
inactive: all other assays above

CNC1[C@H](O)C(O[C@@H]2C(O)C(O[C@H]3O[C@H]([C@@H](C)NC)CC[C@H]3N)[C@@H](N)C[C@H]2N)OC[C@]1(C)O (some centres undefined)
not listed: [4] | [10] | [13] | [15] | [16] | [17] | [18]
inactive: all other assays above

O=C(O)CCC=CCC[C@@H]1[C@H](N2CCCCC2)[C@@H](O)C[C@@H]1OCc1ccc(-c2ccccc2)cc1
not listed: [4] | [5] | [7] | [10] | [12] | [17] | [18]
inactive: all other assays above
